In PubChem BioAssay AID1159580 (chemical genetic matrix, 2015):
“And” between values parts separate entries of the source, which are not always exact repeats. Equal entries are not always repeated. About 2,000 (36%) of roughly 5,500 compounds were called active. Inconclusive results (about 18%) are left out. Rule as the data show it: active = normalized growth mostly below about 0.91 (no sharp cut-off); inconclusive = no clear call, values can overlap the other calls; inactive = mostly above about 0.92. The list shows a part of the results.

Test: chemical genetic growth profiling, strain panel (AID 1159580);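 also: tested at 20 µM; growth read once vehicle control cultures reached saturation at 30 °C; 1 = growth at the plate median or of vehicle wells; lower values mean less growth of the strain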
Conditions: S. cerevisiae deletion strains, growth OD

Measured: normalized growth

COc1cc2c(cc1OC)-c1cc3ccc(OC)c(OC)c3c[n+]1CC2
inactive: locus YAL013W, strain DEP1, hits give low values 0.993 | locus YAL021C, strain ccr4, hits give low values 0.988 | locus YAL026C, strain drs2, hits give low values 0.987 | locus YAL030W, strain snc1, hits give low values 0.988 | locus YBL061C, strain skt5, hits give low values 0.988 | locus YBR009C, strain hhf1, hits give low values 0.984 | locus YBR021W, strain FUR4, hits give low values 0.977 and 1.02 | locus YBR023C, strain chs3, hits give low values 0.983 | locus YBR171W, strain sec66, hits give low values 0.971 | locus YBR229C, strain ROT2, hits give low values 0.979 and 1 | locus YBR231C, strain swc5, hits give low values 0.981 | locus YBR279W, strain paf1, hits give low values 0.979 | locus YCL011C, strain gbp2, hits give low values 0.991 | locus YCL016C, strain dcc1, hits give low values 0.978 | locus YCL029C, strain bik1, hits give low values 0.991 and 1.01 | locus YCL061C, strain MRC1, hits give low values 0.989 | locus YCL069W, strain vba3, hits give low values 0.988 | locus YCR088W, strain abp1, hits give low values 0.98 | locus YDL005C, strain med2, hits give low values 0.975 | locus YDL035C, strain GPR1, hits give low values 1.1 and 0.985 | locus YDL040C, strain nat1, hits give low values 0.988 | locus YDL074C, strain BRE1, hits give low values 1.05 and 1.02 | locus YDL101C, strain DUN1, hits give low values 0.982 and 1.03 | locus YDL134C, strain PPH21, hits give low values 0.989 and 0.983 | locus YDL185W, strain tfp1, hits give low values 0.988 and 1.03 | locus YDL192W, strain arf1, hits give low values 0.991 and 1.01 | locus YDR001C, strain nth1, hits give low values 0.982 | locus YDR069C, strain doa4, hits give low values 0.976 | locus YDR101C, strain arx1, hits give low values 0.985 and 1.02 | locus YDR137W, strain rgp1, hits give low values 0.97 | locus YDR150W, strain NUM1, hits give low values 0.992 and 1.01 | locus YDR159W, strain sac3, hits give low values 0.999 | locus YDR162C, strain NBP2, hits give low values 1.01 and 1 | locus YDR195W, strain ref2 0.921 | locus YDR297W, strain sur2, hits give low values 0.984 | locus YDR318W, strain mcm21, hits give low values 0.987 and 1.01 | locus YDR334W, strain swr1, hits give low values 0.986 | locus YDR335W, strain msn5, hits give low values 0.99 | locus YDR388W, hits give low values 0.99 and 1.02 | locus YDR392W, strain spt3, hits give low values 1.01 | locus YDR502C, strain sam2, hits give low values 0.985 and 1.01 | locus YEL003W, strain gim4, hits give low values 0.99 | locus YEL037C, strain rad23, hits give low values 0.987 | locus YEL061C, strain CIN8 (second series), hits give low values 0.967 | locus YEL061C, strain CIN8, hits give low values 0.99 and 1.01 | locus YER015W, strain faa2, hits give low values 0.989 | locus YER016W, strain bim1, hits give low values 0.987 | locus YER110C, hits give low values 0.983 and 1.02 | locus YER111C, strain swi4, hits give low values 0.97 | locus YER155C, strain BEM2 (second series), hits give low values 0.909 | locus YER155C, strain BEM2, hits give low values 0.994 and 1.01 | locus YER167W, strain BCK2, hits give low values 0.977 and 0.997 | locus YFR010W, strain ubp6, hits give low values 0.969 | locus YGL078C, strain dbp3, hits give low values 0.991 and 1.01 | locus YGL086W, strain mad1, hits give low values 0.952 and 0.998 | locus YGL167C, strain pmr1, hits give low values 0.981 | locus YGL173C, strain kem1, hits give low values 0.98 | locus YGL227W, strain vid30, hits give low values 0.974 | locus YGL240W, strain doc1, hits give low values 0.969 | locus YGL248W, strain PDE1, hits give low values 0.983 and 1.02 | locus YGL253W, strain hxk2, hits give low values 0.996 | locus YGR078C, strain PAC10, hits give low values 1.01 | locus YGR135W, strain pre9, hits give low values 1 and 1.01 | locus YGR229C, strain SMI1, hits give low values 1.02 | locus YGR252W, strain gcn5, hits give low values 0.952 and 1.02 | locus YHR013C, strain ard1, hits give low values 0.966 | locus YHR027C, strain rpn1, hits give low values 0.975 | locus YHR030C, strain SLT2, hits give low values 0.989 and 1.04 and 1 | locus YHR079C, strain IRE1 (second series), hits give low values 0.991 and 1.02 | locus YHR079C, strain IRE1, hits give low values 1.03 | locus YHR094C, strain hxt1, hits give low values 0.991 and 1.02 | locus YHR129C, strain ARP1, hits give low values 0.987 and 1.01 | locus YHR142W, strain chs7, hits give low values 1.02 | locus YHR200W, strain rpn10, hits give low values 0.987 and 1 | locus YIL066C, strain RNR3, hits give low values 0.973 and 0.985 | locus YIL073C, strain SPO22, hits give low values 0.95 and 1.04 | locus YIL125W, strain kgd1, hits give low values 0.996 and 1.01 | locus YIR030C, strain dcg1, hits give low values 0.989 and 1.01 | locus YJL092W, strain hpr5, hits give low values 0.979 | locus YJL095W, strain BCK1 (second series), hits give low values 0.973 | locus YJL095W, strain BCK1, hits give low values 1 and 1.02 and 1.05 | locus YJL115W, strain asf1, hits give low values 0.975 | locus YJL129C, strain trk1, hits give low values 0.96 | locus YJL134W, strain LCB3, hits give low values 0.97 and 1 | locus YJL154C, strain vps35, hits give low values 0.98 | locus YJL164C, strain tpk1, hits give low values 0.98 | locus YJL166W, strain qcr8, hits give low values 0.974 | locus YJL168C, strain set2, hits give low values 0.989 and 1.02 | locus YJL187C, strain SWE1 (second series), hits give low values 0.997 and 1.05 | locus YJR043C, strain POL32, hits give low values 0.998 and 0.991 | locus YJR066W, strain TOR1, hits give low values 0.965
